Experimental data published in PubChem BioAssay (NCATS).
Records with an inconclusive call do not appear. Active and inactive are the calls of the source. Unless noted, the call rests on the fitted dose curve; in most records, active means well fitted curve in either direction with a large enough effect (not every such curve was filed as active); inconclusive means small, poorly fitted or top-dose-only effect, or another doubt; inactive means flat fitted curve, though single readings scatter.

target: Glucocorticoid receptor (Homo sapiens) (UniProt P04150); assay: GR-EFC Redistribution (AID 451; calls by dose curve; further: potency means the concentration at half of the fitted maximal effect); conditions: CHO-K1 GR-EFC translocation, beta-gal luminescence, 2 h
Sequence (P04150 whole entry, looked up, the tested form may be a part): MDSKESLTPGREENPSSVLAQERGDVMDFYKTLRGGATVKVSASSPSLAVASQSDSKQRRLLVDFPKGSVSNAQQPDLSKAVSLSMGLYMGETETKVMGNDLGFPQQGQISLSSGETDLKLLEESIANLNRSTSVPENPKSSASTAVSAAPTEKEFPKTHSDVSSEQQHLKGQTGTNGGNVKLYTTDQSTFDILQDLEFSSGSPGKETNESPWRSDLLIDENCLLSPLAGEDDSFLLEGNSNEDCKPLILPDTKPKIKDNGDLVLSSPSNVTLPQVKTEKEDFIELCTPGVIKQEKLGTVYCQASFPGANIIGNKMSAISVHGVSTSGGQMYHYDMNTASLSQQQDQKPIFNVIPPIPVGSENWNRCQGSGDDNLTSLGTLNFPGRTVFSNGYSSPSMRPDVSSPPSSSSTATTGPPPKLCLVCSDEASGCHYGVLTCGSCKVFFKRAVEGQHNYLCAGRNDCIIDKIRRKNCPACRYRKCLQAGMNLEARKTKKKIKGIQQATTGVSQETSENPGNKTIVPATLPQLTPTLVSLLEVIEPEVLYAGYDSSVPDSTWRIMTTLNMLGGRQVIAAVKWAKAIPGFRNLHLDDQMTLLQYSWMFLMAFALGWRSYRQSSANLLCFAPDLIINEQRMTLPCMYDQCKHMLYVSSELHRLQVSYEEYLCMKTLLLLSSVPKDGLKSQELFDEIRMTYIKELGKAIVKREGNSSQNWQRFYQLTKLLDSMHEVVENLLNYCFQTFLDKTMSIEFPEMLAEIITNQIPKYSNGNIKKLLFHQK
Procedure, shortened: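 CHO-K1 cells expressing nuclear EA and GR-ED fragments of b-gal; compounds titrated up to 46 uM final, 2 h at 37 C. GR nuclear translocation read as complemented b-gal luminescence after 1 h RT detection.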

Potency, inactive:
CCNc1ncc2nc(-c3ccccc3)c(=O)n(C)c2n1 > 46 µM
COc1ccc(-c2nc3cnc(Nc4cccc(OC)c4)nc3n(Cc3cccs3)c2=O)cc1 > 46 µM
COCCn1c(=O)c(-c2cccs2)nc2cnc(N3CCOCC3)nc21 > 46 µM
O=c1c(-c2ccccc2)nc2cncnc2n1-c1ccccc1 > 46 µM
c1csc(CNc2ccnc(-c3ccc4c(c3)OCO4)n2)c1 > 46 µM
COc1c(O)cc2oc3cc(O)c(CC=C(C)C)c(O)c3c(=O)c2c1CC=C(C)C > 20.6 µM
O=c1c(-c2cccs2)nc2cnc(N3CCOCC3)nc2n1CCc1ccccc1 > 46 µM
COc1ccc(-c2nc3cnc(Nc4ccccc4)nc3n(CCC#N)c2=O)cc1 > 46 µM
COC(=O)C1=C(C)NC(C)=C(C(=O)OCCSc2ccccc2)[C@@H]1C > 46 µM
COc1ccccc1-c1ccc2ncnc(N(C)Cc3ccco3)c2c1 > 46 µM
Cn1c(=O)c(-c2ccccc2)nc2cnc(Nc3ccccc3)nc21 > 46 µM
COc1cccc(Cn2c(=O)c(-c3ccc(Cl)cc3)nc3cnc(N4CCNCC4)nc32)c1 > 46 µM
COc1ccc(C(=O)N2CCC3(CCCN(c4cccc(-c5ccccc5)c4)C3)CC2)cc1 > 46 µM

target: Mitogen-activated protein kinase 10 (Mus musculus) (UniProt Q61831); assay: JNK3 AlphaScreen Assay (AID 530); conditions: JNK3 lysate, c-Jun phosphorylation; series mostly up to 57.1 µM; activity change, negative = inhibition: at the top concentration;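 further: kinase came from lysate of stimulated human HepG2 cells; signal reports phosphorylation of biotinylated GST-cJun 1-79 at Ser73 with 10 µM ATP; on the % scale 0 is the no-effect control and ±100 the full control effect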
Procedure, shortened: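 HepG2 lysate (IL-1b/TNFa pre-activated) + biotin-GST-cJun 1-79 + anti-pSer73 cJun; cpd titration, 15 min RT; ATP 10 uM start; Tris pH 7.6, MgCl2, DTT, vanadate; beads in EDTA buffer; AlphaScreen.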

Activity change, negative = inhibition, inactive:
COc1ccc(C(=O)N2CCC3(CCN(Cc4cc(C(F)(F)F)cc(C(F)(F)F)c4)CC3)CC2)cc1 -1.49%
COc1ccc(CNc2ccnc(-c3cccc(C#N)c3)n2)c(OC)c1 33.2%
O=c1c(-c2cc(F)cc(F)c2)nc2cnc(N3CCOCC3)nc2n1-c1ccccc1 21.8%
c1ccc(CNc2ccnc(-c3ccc4c(c3)OCO4)n2)cc1 9.76%
COc1cccc(-c2nc(NCc3ccc(OC)cc3OC)c3ccccc3n2)c1 -4.66%
COc1ccc(C(=O)N2CCC[C@@]3(CCN(Cc4cc(C(F)(F)F)cc(C(F)(F)F)c4)C3)C2)cc1 -2.36%
COc1ccc(CNc2nc(-c3ccc4c(c3)OCO4)nc3ccccc23)c(OC)c1 -5.39%
COc1ccc(-n2c(=O)c(-c3cccs3)nc3cnc(Nc4cccc(OC)c4)nc32)cc1 1.85%
COc1cccc(Cn2c(=O)c(-c3ccc(Cl)cc3)nc3cnc(OC)nc32)c1 4.95%
COc1ccccc1CNc1nc(-c2cccnc2)nc2ccccc12 -8.03%
c1ccc(CNc2nc(-c3ccc4c(c3)OCO4)nc3ccccc23)cc1 3.37%
CN(C)c1ncnc2ccc(-c3ccccc3C(F)(F)F)cc12 2.56%
CN(C)c1ncc2nc(-c3cccs3)c(=O)n(-c3ccccc3)c2n1 11.2%
COc1cccc(Cn2c(=O)c(-c3cccs3)nc3cnc(Nc4cccc(OC)c4)nc32)c1 10.1%
O=C(c1csnn1)N1CCC2(CC1)CN(c1cccc(-c3ccccc3)c1)C2 -28.4%
COc1ccc(C(=O)N2CCC3(CCCN(Cc4cc(C(F)(F)F)cc(C(F)(F)F)c4)C3)CC2)cc1 -0.304%
N#CCCn1c(=O)c(-c2ccc(Cl)cc2)nc2cnc(Nc3ccccc3)nc21 -2.24%
O=c1c(-c2ccc(F)cc2)nc2cnc(Nc3ccccc3)nc2n1Cc1cccs1 9.21%
COc1cccc(-c2nccc(NCc3cccs3)n2)c1 0.656%
Cc1noc(C)c1-c1nc(Nc2ccc(F)cc2)c2ccccc2n1 -4.25%
Cc1nc2cnc(N(C)C)nc2n(-c2ccccc2)c1=O 2.42%
COc1cccc(Nc2ncc3nc(-c4ccccc4)c(=O)n(C)c3n2)c1 2.05%
Cn1cc(-c2nc3cnc(N4CCOCC4)nc3n(CCC#N)c2=O)c2ccccc21 9.03%
CCNc1ncc2nc(-c3ccccc3)c(=O)n(C)c2n1 4.6%
COc1ccc(-c2nc3cnc(Nc4cccc(OC)c4)nc3n(Cc3cccs3)c2=O)cc1 4.76%
COCCn1c(=O)c(-c2cccs2)nc2cnc(N3CCOCC3)nc21 11.3%
O=c1c(-c2ccccc2)nc2cncnc2n1-c1ccccc1 -7.34%
c1csc(CNc2ccnc(-c3ccc4c(c3)OCO4)n2)c1 -0.207%
COc1c(O)cc2oc3cc(O)c(CC=C(C)C)c(O)c3c(=O)c2c1CC=C(C)C -24.2%
COc1ccc(-c2nc3cnc(Nc4ccccc4)nc3n(CCC#N)c2=O)cc1 4.96%

Potency, inactive:
Cc1c(CC(C)(C)C(=O)O)n(Cc2ccc(Cl)cc2)c2ccc(F)cc12
